From the supplement of paper PMC6555819

Each sequence was assayed on PXR homodimer (NR concentration 270 nM) (assay: PBM binding z-score (relative to random genomic background probes); higher = stronger binding; sequences stand for … in GC…GCGATTGACAGCGTAGAATGAAGG).
Summary of the method: (§1)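 Binding buffer was PBS pH 7.4 with 2% milk, 0.02% Triton X-100, 1 mM DTT, 0.2 mg/mL BSA and 0.4 mg/ml salmon testes DNA. In it, ligand-free nuclear receptor dimers were incubated 1 h on custom Agilent 4×180K protein-binding microarrays carrying double-stranded probes. Antibodies against each partner (one per run) detected binding, and z-scores were calculated against random background probes after regression normalization of scanned fluorescence.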

Sequence	PBM binding z-score
TCTCCTAGGTCAACGATGGTCAGCTAATCTGCTA	-0.309
GGAATGAGGGCATTCGAGTTGATAGCATGGCGAT	1.54
GGAACGAGGGCAAGTTGAGAGCAGAGTTTGATGG	0.275
TCTTGTAAATCAACAGGAGGTTAAGAAAGATCGA	0.241
CTACCAAGGTGAACAAGATCGTTGATTACTATTC	-0.209
ATCTGTAGGTAACAAGTTCAGTGAAAGAGAGGAC	0.906
CCGAGCAGGTTATGGGGCATTCAGGCAACGGTGA	-0.362
GGAACGTGGGCAAGTTGATAGCAGAGTTTGATGG	0.121
TCGGGTAGGTTAGGGGCATTCAGAATGGCGTCGA	1.27
ACTGGGAGGACAAAGGTCAGAGCTACGCCAGTGA	0.638
CGTCCAAGGTCTATGCTAGGTCAGTGAAAGCATT	-0.113
TCGAGAAGGTTACCAATGGGGCATTCAGCTTTCT	-1
GCATATAGGTAATACAAGCTGAAAGTCCGATTGT	-0.000493
TCTTGTAGATCAACAAGAGGTTAAGAAAGATCGA	0.0734
ACTAGCAGGCCATGGGTCACTCAAGATTAGTCCG	-0.43
CGAACTAGGTAAGAACAGGACAGTGAAGGATGAT	-0.137
ACTAGTTCGTCAGCTGAGGTCACACACAATTCGG	2.76
TAGCCTGGGTCATTGGGCCAGTATAGTACGCATC	-1.02

The sequences below were run on RARa:RXR (NR concentration 270 nM, RXRa partner concentration 90 nM) in the same assay as above.
Summary of the method: as §1

Sequence	PBM binding z-score
TCTCGGAGGACACGAAAGGCCAGAGCTCGACATC	0.327
TGTCAAAGTTCAAAGGTAACGGAAGTATCCACAC	6.93
GCTGCTAGATCAGGTTGGTCAGCTAACGGGTACG	-0.344
TCATATAGGTAAATCCTAGGTGAAAGTCCGATCT	1.11
GCTTACGGGTCAAAGGCTATAGCATGAATAGAAT	4.4
TCAAGTAGGTTAGGGGCATTCAGAATGGCGTCGA	0.878
ATCTCAAGGTAACAAGTTCAGTGAAAGAGAGGAC	1.33
CCGACTGGGGCAGAAAGGTTACTATACCATCCGG	1.18
CTCGAAAGGTCGTGCTCAGGTGCGTATACCAAAC	3.46
CCGACTGGGGCATAAGGGTACCATAAGCCAGCCC	-0.246
TGTCAAAGTTGAAAGGTAACGTAAGTATCCACAC	2.56
TCGAGTAGGTAAGGGGCATTCAGAATGGCGTCGA	-0.00481
CCTACTGGGCCATTCAGAGGTCATTGGTCATATG	4.46
CAAACTAGGTCAAAGTCAAAGTCGGTTTGTGCCA	2.61
CAAACTAGGTCAAGAGGTCAACGTCCGCTTCCCG	7.72
CATACAGGGTCAGCTAGGCCAGAGTCGGGACGGC	3.26

Sequence	PBM binding z-score
GCTTGTATATCAAGGTTAAGAAAGACTAAGCTAA	0.967
ATATGTAGGTTAGCGGGTCATTCAGTTTGCGCAT	2.89
CGTCCAAGGTCGATGCTAGGTCAGTGAAAGCATT	2.49
GCAGACAGGTGAAACGCAGGTTACTCAGGGTGGC	0.833
CGTCCAAGGTCATAGTAGGTCAGTGAAGACAGAT	5.14
ATCTCTAGGTAAGACTCAGTTCTGTGAAGAACGC	0.274
TCTCCTAGGTCAACGATGGTCAGCTAATCTGCTA	2.66
GGAATGAGGGCATTCGAGTTGATAGCATGGCGAT	1.44
GGAACGAGGGCAAGTTGAGAGCAGAGTTTGATGG	0.482
TCTTGTAAATCAACAGGAGGTTAAGAAAGATCGA	1.26
CTACCAAGGTGAACAAGATCGTTGATTACTATTC	0.949
ATCTGTAGGTAACAAGTTCAGTGAAAGAGAGGAC	1.16
CCGAGCAGGTTATGGGGCATTCAGGCAACGGTGA	0.225
GGAACGTGGGCAAGTTGATAGCAGAGTTTGATGG	-0.634
TCGGGTAGGTTAGGGGCATTCAGAATGGCGTCGA	1.32
